Test results published in PubChem BioAssay (NCI).
About 83,000 compounds went through this panel and 20% of them were active in at least one assay; those are over-represented in the sample as a whole.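 Plates (96-well) were seeded with cells, treated with compound at one concentration, and incubated for 48 hours before percent growth was determined.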 Values without a mark were called inactive. Active and inactive are the calls of the source. How the source made its calls: active means growth percent below 10; inactive means the rest.

Tested on: NCI-H226 lung
Assay: NCI-60 one-dose screen, 48 h (100 = growth as untreated, 0 = no growth, -100 = all killed)
Details: 10 µM unless noted

| Compound | growth |
| --- | --- |
| Cc1ccc(C2CC(c3nc(-c4ccc(Cl)cc4)oc3C)=NN2C(=O)c2ccncc2)cc1 (stereo not given) | 88.3% |
| CSc1nc(C)c([N+](=O)[O-])c(N)n1 | 102% |
| [2H]C([2H])([2H])Oc1ccc(F)cc1/C=C/C(=O)/C=C(O)/C=C/c1cc(F)ccc1OC([2H])([2H])[2H] | 105% |
| COc1ccc(-c2nc3c(N)c(CO)cnc3s2)cc1 | 41.6% |
| O=S(=O)(NCCNc1nccc(-c2c(-c3ccc(F)c(O)c3)nc3sccn23)n1)c1ccc(F)cc1 | 83.6% |
| CCOC(=O)c1cnc2c(N=Nc3ccc(OC)cc3)c(N)nn2c1N | 99.7% |
| COc1ccc(-c2nn(-c3ccccc3)cc2/C=C/C(=O)NNC(=O)Nc2ccc(C)cc2)cc1 | 97.2% |
| Oc1ccc(/C=C/c2ccc(O)cc2)cc1 | 90.8% |
| O=[N+]([O-])c1ccc(-c2cn3nc(-c4c[nH]c5ccccc45)sc3n2)cc1 | 90.8% |
| Oc1c(CN2CCOCC2)cc(COCc2ccccc2)c2cccnc12 | 43.4% |
| CCOC(=O)CC1CSC(Nc2ccccc2)=N1 (stereo not given) | 105% |
| CCc1n(Cc2ccc3ccccc3n2)cc[n+]1Cc1ccc2ccccc2n1 | 48.4% |
| O=P(O)(O)OCC1OC(n2cnc3c(NCc4ccco4)ncnc32)C(O)C1O (stereo not given) | 20.4% |
| COc1ccc(C2=CC(c3cc(OC)c(OC)c(OC)c3)n3ncnc3N2)cc1 (stereo not given) | 51.1% |
| C/C=C(\C)C(=O)N[C@H]1C(O)C[C@]2(C)C3CC[C@@]4(C)C(CC[C@@H]4C(C)N(C)C)C3CCC2C1O (stereo not given in full) | 115% |
| COc1cc(-c2nc3sccn3c2-c2ccnc(NCCNS(=O)(=O)c3ccc(Cl)cc3)n2)ccc1F | 8.63% (active) |
| CCCn1cnc2c(c1=N)C(c1ccc(F)cc1)c1sc3c(F)cccc3c1O2 (stereo not given) | 74.7% |
| C#CCNC(=O)[C@]1(C)CCC[C@@]2(C)[C@H]1CC=C1C=C(C(C)C)CC[C@@H]12 | 97.6% |
| N[C@H]1CCC[C@@H]1NCCCCN1C(=O)c2cccc3cc([N+](=O)[O-])cc(c23)C1=O | 34.4% |
| CC1C=CC(OC(=O)C(C)(O)CCC(O)(C(=O)OC2CC(O)C(C(C)C)CC2(C)O)C(C)C)(C(C)C)CC1 (stereo not given) | -48.6% [4.63 µM] (active) |

| Compound | growth |
| --- | --- |
| C=CC(=O)Nc1ccc(Nc2nccc(-c3ccc(N4CCCC4)c(C#N)c3)n2)cc1 | 52.7% |
| CC(=O)OC(c1ccccc1)C1CCOC1=O (stereo not given) | 93.6% |
| COC(=O)CCC/C=C\C[C@H]1C=CC(=O)/C1=C/C[C@@H](O)C/C=C\CC(F)(F)F | -48% (active) |
| N#CC1=C(N)Oc2ccc3ccccc3c2C1c1ccc([N+](=O)[O-])cc1 (stereo not given) | 87.4% |
| COc1cc(-c2nc3c(ncc4ccc(=O)n(-c5ccccc5)c43)s2)cc(OC)c1OC | 63.3% |
| Cc1ccc(-c2csc(N(C(=O)N3CCN(c4cc5c(cc4F)c(=O)c(C(=O)O)cn5C4CC4)CC3)c3ccccc3)n2)cc1 | 7.91% (active) |
| O=c1cc(-c2ccccc2)[nH]c2ncc(-c3ccc(F)cc3)n12 | 86.6% |
| COc1cc(-c2nc3cc(Cl)c(Cl)cc3[nH]2)ccc1OCC(=O)N=Nc1c(O)[nH]c2ccc(Cl)cc12 | 30.4% |
| NC(=O)c1c(NC(=O)c2cccs2)sc2c1CCC(=O)C2 | 82.9% |
| O=C(Oc1ccc(CCl)cc1)c1ccccc1 | -97.8% (active) |
| O=C(Cc1ccc(/C=C/C(=O)c2ncc[nH]2)cc1)Nc1cc(C(F)(F)F)cc(C(F)(F)F)c1 | 103% |
| Nc1ncnc2c1N=C(c1ccc3c(c1)OCO3)CC(c1cccc(Nc3ccnc4cc(C(F)(F)F)ccc34)c1)N2 (stereo not given) | 78.1% |
| COc1cccc(/C=N/NC(=O)c2ccccc2N2CCCC2)c1O | 71.7% |
| CCNc1ccc(-c2nc3ccccc3n3cccc23)cc1 | 68.8% |
| CN(C)CCCNC(=O)c1cncnc1Nc1ccc(OCc2cccc(F)c2)c(Cl)c1 | 89% |
| O=C(NC1CC(F)C1)c1cc2cccnc2n1-c1ccc(Cl)c(Cl)c1 (stereo not given) | 103% |
| CN1CCN(c2ccc3nc4c(nc3c2C(F)(F)F)C(=O)c2ncccc2C4=O)CC1 | -78.9% (active) |
| Cc1ccc(N2C(=O)CCC2=O)cc1 | 105% |
| CCN1C(=O)N(CC)C2C1NN=c1s/c(=C3\C(=O)N(CCC(C)C)c4ccccc43)c(=O)n12 (stereo not given) | 56.3% |
| CN(Cc1cnc2nc(N)nc(N)c2n1)c1ccc(C(=O)NC(CCC(=O)O)C(=O)O)cc1Br (stereo not given) | 48.4% |
